An excerpt weighted towards active compounds, which were near 4.1% of everything screened.
hcDAF-12 act: H. contortus DAF-12 nuclear receptor activators, primary screen, cell-based, luminescence, HEK293, lit1-tk-luc reporter. activation, % at 6.8 µM. AID 652067, 2013. actives 1.4% (n = 370,000). HEK293 hcDAF-12 lit1-tk-luc reporter; 0% DMSO, 100% Δ7-dafachronic acid;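 active = activation above the mean of all tested compounds plus 3 SD, cut at about 5.5% in these data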
DAX1 inh-1: DAX1 (NR0B1) inhibitors on StAR promoter, primary screen, cell-based, luminescence, SF-1 (NR5A1), full-length DAX-1. HEK293T StAR-luciferase reporter, SF-1/DAX-1 repression relief. inhibition, % at 6.8 µM. actives 1.1% (n = 370,000);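 active = inhibition above the mean over all tested compounds plus 3 SD, cut at about 3.6% in these data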;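 also: higher inhibition means more luminescence from relief of DAX-1 repression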
hgDAF12 agonist: H. glycines DAF-12 receptor agonists, primary screen, cell-based, luminescence, HEK293, GAL4 fusion, UAS-luciferase; actives 1.8% (n = 370,000); HEK293 GAL4-hgDAF12 UAS-luciferase reporter, agonist luminescence; normalized to butyrate control; Nuclear hormone receptor DAF-12 (Heterodera glycines), GAL4 fusion; activation, % at 6.8 µM;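 active = activation above a cutoff set at the mean of all screened compounds plus 3 SD, cut at about 10% in these data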
ssDAF12 agonist: S. stercoralis DAF-12 nuclear receptor activators, primary screen, cell-based, luminescence, HEK293, GRIP1 co-expression, lit1-tk-luc; activation, % at 6.8 µM; AID 652126, 2013; HEK293 ssDAF-12/GRIP1 lit1-tk-luc reporter; % of 3 µM dafachronic acid response; actives 1% (n = 370,000); Nuclear hormone receptor DAF-12 (Strongyloides stercoralis);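 active = activation above the mean over all tested compounds plus 3 SD, cut at about 0.9% in these data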
DAX1 inh-2: DAX1 (NR0B1) inhibitors, primary screen, cell-based, HEK293, Gal4-DAX1, luciferase luminescence | actives 0.99% (n = 340,000) | inhibition, % at 6.75 µM | AID 504766, 2011 | HEK293 Gal4-DAX1 luciferase reporter;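 active = inhibition above the mean over all tested compounds plus 3 SD, cut at about 4.2% in these data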;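 also: inhibition shows as a rise in luminescence from relieved DAX1 repression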
Target sequence (P51843 207-470 limits assumed): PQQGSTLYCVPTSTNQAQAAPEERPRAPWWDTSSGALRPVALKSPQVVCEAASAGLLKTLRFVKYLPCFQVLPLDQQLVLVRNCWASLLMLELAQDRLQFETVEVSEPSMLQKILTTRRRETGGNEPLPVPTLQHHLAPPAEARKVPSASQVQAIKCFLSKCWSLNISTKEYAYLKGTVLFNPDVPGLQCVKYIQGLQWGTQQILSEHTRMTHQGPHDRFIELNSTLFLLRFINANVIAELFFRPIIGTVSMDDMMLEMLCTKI
DAX1 conf: DAX1 (NR0B1) inhibitors relieving SF-1 repression, confirmation, cell-based, luminescence, HEK293T, full-length DAX-1, SF-1 activated StAR promoter; shares compounds with DAX1 inh-1; HEK293T StAR-promoter luciferase reporter, SF-1/DAX-1 repression; inhibition, % at 6.8 µM; actives 87% (n = 2,400); AID 652134, 2013;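 active = inhibition above the average of every tested compound plus 3 SD, cut at about 3.8% in these data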
SF1 AF2mut Luc: StAR reporter signal changes without DAX1, counter-screen for DAX1 inhibitor project, cell-based, luminescence, AF-2 mutant SF-1, transactivation; shares compounds with DAX1 inh-1; HEK293 StAR-luciferase, SF-1 AF2 mutant; actives 78% (n = 2,400); inhibition, % at 6.8 µM;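 active = inhibition above the mean of all tested compounds plus 3 SD, cut at about 3% in these data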
LXRb hcDAF ctr: LXR agonists, Gal4 luciferase reporter, confirmation, counter-screen for hcDAF-12 agonist project, cell-based, luminescence, HEK293, H. contortus campaign; shares compounds with hcDAF-12 act; HEK293 Gal4-LXR tk-luc reporter, 24 h; normalized: DMSO 0%, positive control 100%; activation, % at 6.8 µM; 3,400 tested, under 10 active; AID 743027, 2013;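 active = mean percent activation of the reporter above a cutoff set as the average over tested compounds plus their standard deviation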
hcDAF12 conf: H. contortus DAF-12 receptor agonists, confirmation, cell-based, luminescence, HEK293, lit1-tk-luc, triplicate; shares compounds with hcDAF-12 act; HEK293 hcDAF-12 lit1-tk-luc reporter; % of Δ7-dafachronic acid response; activation, % at 6.8 µM; actives 61% (n = 3,400); AID 743032, 2013;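 active = mean activation across triplicate tests above the threshold derived from the earlier primary screen, cut at about 5.5% in these data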
hgDAF12 conf: H. glycines DAF-12 receptor agonists, confirmation, cell-based, luminescence, HEK293, GAL4-LBD fusion. shares compounds with hgDAF12 agonist. HEK293 GAL4-hgDAF12 luciferase reporter, agonist mode; percent of butyrate response. activation, % at 6.8 µM. actives 80% (n = 3,300);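 active = mean activation over triplicate wells above the hit cutoff derived from the earlier primary screen, cut at about 11% in these data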
LXR ag 2: LXR agonists, Gal4 luciferase reporter, confirmation, counter-screen for hgDAF-12 agonist project, cell-based, luminescence, HEK293, H. glycines campaign. shares compounds with hgDAF12 agonist. 24 h. activation, % at 6.8 µM. 3,300 tested, under 10 active. AID 743051, 2013;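 active = mean activation of the triplicate above a set limit carried over from the primary screen, none filed active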
A number is an active result; - = inactive; . = no result shown; ! = not confirmed by another sample.

SMILES	hcDAF-12 act	DAX1 inh-1	hgDAF12 agonist	ssDAF12 agonist	DAX1 inh-2	DAX1 conf	SF1 AF2mut Luc	LXRb hcDAF ctr	hcDAF12 conf	hgDAF12 conf	LXR ag 2
Cc1ccc(NC(=S)N/C(=N/S(=O)(=O)c2ccccc2)c2ccccc2)cc1	-	5.6!	18!	-	-	-	-	.	.	13	-
COC(=O)[C@]12C[C@H](CC(=O)NCCCCc3ccccc3)C(=O)N(Cc3ccco3)C1=C[C@H](C(C)C)O[C@@H]2C1CC1	-	-	-	-	.	.	.	.	.	.	.
COC(=O)[C@]12C[C@H](CC(=O)NCCc3ccccc3OC)C(=O)N(Cc3cccc4ccccc34)C1=C[C@H](COCc1ccccc1)O[C@@H]2C	-	-	-	-	.	.	.	.	.	.	.
O=C(NNCc1ccccc1)c1ccccn1	-	7.8	18.6	-	-	9.2	4.7	.	.	14.2	-
COc1ccc(CN2CN3Cc4ccccc4C3CS2(=O)=O)cc1 (stereo unspecified)	-	-	-	-	.	.	.	.	.	.	.
Cc1ccn2cc(-c3cc4ccccc4oc3=O)nc2c1	11.4	12.2	24.0	1.7	-	12.2	4.7	-	6.9	12.2	-
COc1ccc2oc(=O)c(C(=O)Nc3ccccc3O)cc2c1	6.1	5.6	19	-	-	11	6.8	.	.	16	-
C/C(=N\NC(=O)c1ccccc1F)c1cccc(NC(=O)c2ccc(C)cc2)c1	-	5.0	13	-	-	-	-	.	.	-	-
Cc1ccc(NC(=O)N2CCc3ccccc32)cc1C	15	7.4	16	1.2	-	16	8.4	-	9.4	25	-
Cc1ccc(-c2nc3ccc(C)cn3c2Cc2ccsc2)cc1	-	11	17	-	.	7.0	3.0	.	.	-	-
CC(=O)CCSc1ncnc2sc(-c3ccccc3)cc12	-	12.8	16.1	1.2	-	15.5	7.9	.	.	12.8	-
COc1ccc(CCNc2cc(C)nc3c(-c4ccccc4OC)cnn23)cc1OC	-	-	-	-	-	.	.	.	.	.	.
Cc1cccc(NC(=O)c2ccc(OC3CSC3)cc2)c1	-	4.8	16	-	-	7.8	4.0	.	.	16	-
C[C@@H](N)C(=O)Nc1ccc(Cl)cc1C(=O)c1ccc[nH]1	-	.	-	-	.	.	.	.	.	.	.
COC(=O)[C@]12C[C@H](CC(=O)NCc3ccc(OC)c(OC)c3)C(=O)N(Cc3ccco3)C1=C[C@H](C1CCCC1)O[C@@H]2C	-	-	-	-	.	.	.	.	.	.	.
COc1ccc(NC(=O)N(C)C[C@@H]2Oc3c(NC(=O)Nc4c(C)noc4C)cccc3C(=O)N([C@@H](C)CO)C[C@@H]2C)cc1	-	-	-	-	-	.	.	.	.	.	.
COc1ccc(/C=N/Nc2ccc(C(=O)O)cc2)c(OC)c1OC	-	-	-	-	-	.	.	.	.	.	.
COc1ccc(CCNC(=O)c2c(N)[nH]c(C(=O)c3ccccc3)c2-c2ccc(N(C)C)cc2)cc1	-	.	-	-	.	.	.	.	.	.	.
COc1cccc2sc(N(C)c3ccccc3)nc12	6.5	4.6	13	-	-	11	6.4	.	.	15	-
COc1ccc(N2CCN(CCNS(=O)(=O)c3ccc(Br)s3)CC2)cc1	-	-	-	-	.	.	.	.	.	.	.
Cn1c(-c2ccccc2)c(/C=N/NC(=O)c2ccc(O)cc2)c2ccccc21	-	4.5	14	-	8.7	12	7.6	.	.	22	-
CN(C)c1ccc(C(=S)NCc2ccco2)cc1	7.5	5.2	16	0.9	-	11	5.6	-	10	20	-
COc1ccc(/C=C2\CCC(C3CCCC3)C2=O)c(OC)c1OC (stereo unspecified)	-	-	-	-	-	.	.	.	.	.	.
Cc1ccc2nc(-c3ccc(F)cc3)c(Cc3ccccn3)n2c1	8.6	9.3	14	-	.	8.1	6.7	-	-	11	-
C=C(C)C1CC=C(C)/C(=N/NC(=O)c2cccs2)C1 (stereo unspecified)	-	-	-	-	-	.	.	.	.	.	.
SMILES	hcDAF-12 act	DAX1 inh-1	hgDAF12 agonist	ssDAF12 agonist	DAX1 inh-2	DAX1 conf	SF1 AF2mut Luc	LXRb hcDAF ctr	hcDAF12 conf	hgDAF12 conf	LXR ag 2
Nc1ccc2c(c1)C(=O)c1ccccc1C2=O	7.3	10	17	-	-	7.2	5.0	-	-	18	-
COC(=O)C[C@@H]1CC[C@H]2[C@H](COc3ccc(NC(=O)Nc4ccc(C#N)cc4)cc3C(=O)N2C)O1	-	-	-	-	.	.	.	.	.	.	.
COc1ccc(/C=C/c2cc(O)cc(OC3OC(CO)C(O)C(O)C3O)c2)cc1 (stereo unspecified)	6.9	8.8	17	-	-	16	8.2	-	7.8	11	-
Cc1csc(NC(=O)c2cc3ccccc3o2)n1	12	8.6	18	2.5	-	15	6.1	-	8.9	19	-
CCCC(=O)N1CCN(c2ccc(NC(=O)c3ccco3)cc2)CC1	-	-	-	-	-	.	.	.	.	.	.
Cc1cccc(C(=O)NC2=NCCS2)c1	-	4.6	18	1.2	-	13	8.1	.	.	14	-
Cc1ccc2nc3c(cc(C(=O)NCc4ccccc4)c(=N)n3CCCn3ccnc3)c(=O)n2c1	-	-	-	-	-	.	.	.	.	.	.
C#CCNC(=O)C[C@@H]1C(=O)N2CCCC3=C2[C@@]1(C(=O)OCC)CCC3	-	-	-	-	.	.	.	.	.	.	.
O=P(CCCCCCCCCP(=O)(c1ccccc1)c1ccccc1)(c1ccccc1)c1ccccc1	-	-	-	-	-	.	.	.	.	.	.

Compound activity: PubChem, The Scripps Research Institute Molecular Screening Center
